Assay outcomes as filed in PubChem.
ARNT TACC3 PPI = disruptors of ARNT/TACC3 protein interaction, primary screen, biochemical, AlphaScreen, single concentration; Transforming acidic coiled-coil-containing protein 3 (Homo sapiens), Q9Y6A5; AlphaScreen His-ARNT PAS-B/GST-TACC3 binding, luminescence; TACC3 fragment carries E629A point mutation; inhibition, % at 9.99 µM; 390,000 tested, 0.66% active; AID 623870, 2012;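 active = mean inhibition of replicates at least 50% and at least half of replicates each reaching 50%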;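 note: 0% = complete ARNT plus TACC3 wells and 100% = ARNT alone without TACC3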
HSF-1 act = HSF-1 activators, primary screen, NIH3T3-HGL cells, MG132 stress, luminescence, single point; NIH3T3-HGL HSF-1 luciferase reporter, 8 h; 100% = twice DMSO control signal; activation, % at 9 µM; 300,000 tested, 1.7% active; AID 504408, 2011;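 active = mean replicate activation of at least 50% with a set share of replicates each reaching 50%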;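 note: 0% = median of the neutral control wells and 100% = twice that signal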
HSF1 inhib = HSF1 inhibitors in luciferase reporter cells, primary screen, cell-based, NIH3T3, luminescence. NIH3T3-HGL HSE-luciferase, MG132-induced, luminescence 8 h; stronger effect = lower value. activity change, negative = inhibition, % at 7.5 µM (by protocol). 300,000 tested, 0.77% active. AID 2098, 2009;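 active = more than half of replicate wells show activity change below -50%, luminescence cut by over half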;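 note: luciferase reports HSF-1 transcriptional activity via heat shock element; 0% = median of DMSO wells and -100% = zero luminescence signal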
HSP90 refold inh = HSP90 inhibitors, primary screen, cell lysate, luminescence. Heat shock protein HSP 90 (rabbit reticulocyte lysate; luciferase refolding). Rabbit reticulocyte lysate, luciferase refolding luminescence, 3 h. inhibition, % at 5.6 µM. 290,000 tested, 0.91% active. AID 1789, 2009;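 active = inhibition above the screen-wide mean plus 3 SD, computed separately per campaign, cut at about 16% in these data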;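 note: 0% = DMSO wells and 100% = 60 µM geldanamycin wells; inhibitors lower the luminescence because luciferase stays unfolded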
HIF act = HIF pathway transcriptional activators, primary screen, cell-based, U2OS HRE-luciferase, luminescence; AID 1910, 2009; 300,000 tested, 0.32% active; U2OS HRE-luciferase reporter; normalized: DMSO 0%, desferrioxamine 100%; activation, % at 7.5 µM (by protocol);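 active = mean activation of at least 10% of the iron chelator positive control signal, with at least half of replicates also reaching 10%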
Numbers without * were called inactive; nt = no result given. Rows were chosen to be rich in hits. Some 3.1% of all compounds tested hit in one or more screens of this group.

SMILES | ARNT TACC3 PPI | HSF-1 act | HSF1 inhib | HSP90 refold inh | HIF act
O=C1CCCCc2sc(Br)c([N+](=O)[O-])c2N1 | -6 | 132* | 77 | 1 | -6
Cc1ccc(O)c(-c2cc(-c3ccccc3C)[nH]n2)c1 | -3 | 162* | 123 | -6 | 3
O=C(COC(=O)C1C2CC3OC(=O)C1C3C2)Nc1cccc(Cl)c1 (configuration not stated) | -4 | -72 | -64* | -4 | -1
Clc1ccc(-c2ncc3ccccn23)cc1 | 0 | 63* | 38 | -1 | 1
Cc1nc2cc(-c3ccc(F)cc3)[nH]n2c(=O)c1C | 0 | 35 | 19 | 10 | 2
O=C(NN=C1CCCCCCCCCCC1)c1ccccc1F | -3 | -60 | -55* | 4 | 0
COc1ccccc1Nc1nc(N)nc(CN2CCOCC2)n1 | 36 | -15 | 2 | -2 | 0
C=CCOC(=O)[C@@H]1[C@H]2C(=O)O[C@H](c3ccccc3)[C@H](c3ccccc3)N2[C@H](c2ccc(OCCOC(=O)[C@H]3C[C@H]4C(=O)N5CCC[C@H]5C(=O)N4[C@H]3c3ccc(O)cc3)cc2)[C@@]12C(=O)Nc1ccccc12 | 13 | nt | nt | nt | nt
Cc1ccc2oc(C(=O)N3CCC(C(N)=O)(N4CCCCC4)CC3)c(C)c2c1 | 3 | -82 | -76* | -2 | 1
CCOc1ccc(/C=N/NC(=O)c2ccoc2C)cc1OC | nt | 13 | 20 | 14 | 3
Cn1cnc(S(=O)(=O)N2C[C@@H](O)COC[C@@H]3O[C@H](CC(=O)N4CCN(c5ccccc5)CC4)CC[C@H]32)c1 | -5 | nt | nt | nt | nt
C[C@@H]1CN([C@H](C)CO)C(=O)c2cc(-c3cccc(C(=O)N(C)C)c3)cnc2O[C@H]1CN(C)S(=O)(=O)c1cccc(F)c1 | -6 | nt | nt | nt | nt
Cc1ccc(NC(=O)c2nc(S(=O)(=O)Cc3ccccc3)ncc2Cl)cc1 | -1 | -96 | -95* | -1 | -2
Cc1c(C)c2ccc(OCC(=O)N3CCN(c4ccc(F)cc4)CC3)c(C)c2oc1=O | 1 | -10 | -1 | -3 | 0
C[C@H]1CCCCO[C@H](CN(C)C(=O)NC2CCCCC2)[C@@H](C)CN([C@@H](C)CO)C(=O)c2cc(NC(=O)CCCN(C)C)ccc2O1 | -5 | nt | nt | nt | nt
Cc1ccc(S(=O)(=O)Nc2ccc3c(c2)C(=O)N([C@H](C)CO)C[C@H](C)[C@H](CN(C)C(=O)c2ccncc2)OCCCC[C@H](C)O3)cc1 | -9 | nt | nt | nt | nt
CC(O)CNCCNCc1c(OCc2ccccc2)ccc2ccccc12 (configuration not stated) | 10 | 21 | 8 | -2 | 1
CO[C@H](CN(C)S(=O)(=O)c1ccc(Cl)cc1)[C@H](C)CN(C(=O)Nc1ccccc1F)[C@H](C)CO | -2 | nt | nt | nt | nt
C[C@H]1CN([C@@H](C)CO)S(=O)(=O)c2ccc(C#CC3CC3)cc2O[C@H]1CN(C)Cc1ccccc1F | 9 | nt | nt | nt | nt
c1ccn(-c2ccc(N3CCOCC3)cc2)c1 | 7 | -68 | -62* | -6 | 1
CCc1nc(SCC(=O)c2cccs2)c2oc3ccccc3c2n1 | -2 | 66* | 12 | 7 | 0
O=C(CSC(=S)N1CCCCC1)Nc1nc(-c2ccccc2)c(-c2ccccc2)o1 | 3 | 14 | -3 | -1 | 0
CN(C)CCCNC(=O)C[C@H]1CC[C@@H]2[C@H](COc3ccc(NC(=O)C4CCC4)cc3C(=O)N2C)O1 | 6 | nt | nt | nt | nt
O=C(C[C@@H]1CC[C@H](NC(=O)C2CCC2)[C@@H](CO)O1)NCCCN1CCOCC1 | 6 | nt | nt | nt | nt
CC(C)S(=O)(=O)c1csc(NC(=O)Nc2ccc(Cl)cc2)c1 | 18 | 77* | 60 | -1 | -14
SMILES | ARNT TACC3 PPI | HSF-1 act | HSF1 inhib | HSP90 refold inh | HIF act
Cc1oc(=O)c(NC(=O)c2cccc(Cl)c2)cc1C(=O)c1ccccc1 | nt | 123* | 74 | -3 | 1
Cc1ccc(-c2cnn(-c3cccc(C(F)(F)F)c3)c2N)cc1 | -11 | 53* | 18 | -3 | 5
COC(=O)c1sccc1NC(=O)Nc1ccc(C)cc1 | -3 | nt | nt | 14 | nt
CC(C)N1C(=O)CN(C2CCCCCC2)C(=O)C1c1ccccc1F (configuration not stated) | -9 | -64 | -56* | -1 | 2
CC(C)(C)OC(=O)N1CSC[C@H]1C(=O)NC[C@H](CC(=O)O)c1ccc(Cl)cc1 | -12 | 82* | 39 | -2 | -23
CC1SC(c2ccc(Cl)cc2)NC1=O (configuration not stated) | 1 | 68* | 24 | -3 | 0
c1ccc(-c2nc3c(ccc4ccccc43)[nH]2)nc1 | 57* | 58* | 33 | -3 | 2
